Assay results published in PubChem BioAssay (NCI).
About 83,000 compounds went through this panel and 20% of them were active in at least one assay; those are over-represented in the sample as a whole.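 Cell lines were cultured in 96-well plates, exposed to a single compound concentration, and assessed for percent growth 48 hours later.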 Calls of active or inactive are those of the source. Rule for the calls: active = growth percent below 10; inactive = the rest.

Experiments:
Experiment in all cases: NCI-60 one-dose screen, 48 h (100 = growth as untreated, 0 = no growth, -100 = all killed)
Settings in all cases: 10 µM unless noted
EKVX NSCLC = test system: EKVX NSCLC
SN12C renal = test system: SN12C renal
UO-31 renal = test system: UO-31 renal
ACHN renal = test system: ACHN renal
CAKI-1 renal = test system: CAKI-1 renal
A498 renal = test system: A498 renal
CCRF-CEM leukemia = test system: CCRF-CEM leukemia
MOLT-4 leukemia = test system: MOLT-4 leukemia
TK-10 renal = test system: TK-10 renal

Measured: growth

O=C1/C=C/[C@@H](O)[C@@H]2C[C@@H](O)C[C@H]2/C=C/CCC[C@H](CO)O1
inactive: EKVX NSCLC 36.4% | SN12C renal 43.9% | UO-31 renal 11.2% | ACHN renal 19.8% | CAKI-1 renal 17.9% | CCRF-CEM leukemia 22.3%
active: A498 renal -30.3% | MOLT-4 leukemia -16.9%

Cc1ccc(/C=C/C(=O)c2ccc(F)cc2)s1
active: CCRF-CEM leukemia 8.11%
inactive: EKVX NSCLC 81.1% | SN12C renal 71.7% | UO-31 renal 57.6% | ACHN renal 83% | CAKI-1 renal 78.6% | A498 renal 70.1% | MOLT-4 leukemia 11.6%

c1ccc2c(-c3nc4ccccc4[nH]3)cccc2c1
inactive: EKVX NSCLC 70% | SN12C renal 47.3% | UO-31 renal 60.5% | ACHN renal 52.7% | CAKI-1 renal 61.2% | A498 renal 29.1% | CCRF-CEM leukemia 22.3% | MOLT-4 leukemia 11.6%

COP(=O)(OC)C(c1ccc(O)cc1)(c1ccc(O)cc1)c1ccc(O)cc1
active: CCRF-CEM leukemia 5.74%
inactive: EKVX NSCLC 113% | SN12C renal 105% | TK-10 renal 124% | ACHN renal 103% | CAKI-1 renal 94.9% | A498 renal 98.7% | MOLT-4 leukemia 94.3%

CC1(C)CC2(C)CC(=O)C1C(C(=O)O)C2C(=O)O (stereo not given)
inactive: EKVX NSCLC 121% | SN12C renal 105% | UO-31 renal 98% | ACHN renal 97.2% | CAKI-1 renal 114% | A498 renal 111% | CCRF-CEM leukemia 99.4% | MOLT-4 leukemia 94.3%

N#CSCC1CC(O)(c2ccccc2)C(c2ccccc2)C(c2ccc(Cl)cc2)O1 (stereo not given)
inactive: CCRF-CEM leukemia 10.2%
active: EKVX NSCLC -40% | SN12C renal -91.9% | UO-31 renal -93.1% | ACHN renal -71.6% | CAKI-1 renal -67.1% | A498 renal 6.8% | MOLT-4 leukemia -10%

CN(C)CCCNc1nn2c(=O)c3ccccc3nc2c2ccccc12
active: MOLT-4 leukemia -19.6%
inactive: EKVX NSCLC 53.5% | SN12C renal 58.3% | TK-10 renal 75.3% | ACHN renal 29.9% | CAKI-1 renal 20.8% | A498 renal 92% | CCRF-CEM leukemia 30.3%

COc1ccc(C(=O)/C=C/c2cccc(Nc3ccnc4cc(Cl)ccc34)c2)cc1
inactive: EKVX NSCLC 50.9% | SN12C renal 25.7% | ACHN renal 29.6% | A498 renal 39.7% | CCRF-CEM leukemia 37.2% | MOLT-4 leukemia 42.3%
active: UO-31 renal 6.64% | TK-10 renal -11%

Clc1ccc(C2=NN(c3ccc(Cl)cc3)C(c3cccc(Nc4ccnc5cc(Cl)ccc45)c3)C2)cc1 (stereo not given)
inactive: EKVX NSCLC 74.3% | SN12C renal 77.7% | UO-31 renal 50.7% | TK-10 renal 95.2% | ACHN renal 88.7% | CCRF-CEM leukemia 88.5% | MOLT-4 leukemia 56.7%

Nc1nc2c(c(=O)[nH]1)C1(C(=O)Nc3ccccc31)c1c(nc(N)[nH]c1=O)N2
inactive: EKVX NSCLC 104% | SN12C renal 103% | UO-31 renal 86.7% | ACHN renal 105% | CAKI-1 renal 102% | CCRF-CEM leukemia 105% | MOLT-4 leukemia 90%

c1ccc(-c2n(Cc3ccc4ccccc4c3)cc[n+]2Cc2ccc3ccccc3c2)cc1
active: EKVX NSCLC 3.5% | SN12C renal -34.7% | UO-31 renal -16.6% | TK-10 renal -69.8% | A498 renal -20.5% | CCRF-CEM leukemia 6.85% | MOLT-4 leukemia -24.9%
inactive: ACHN renal 13.3%

Cc1cc2c(cc1C)[n+](Cc1ccc3ccccc3c1)cn2Cc1ccc2ccccc2c1
active: EKVX NSCLC -64.3% | SN12C renal -87.2% | UO-31 renal -57.1% | TK-10 renal -87.7% | ACHN renal -63.9% | CCRF-CEM leukemia -35.1% | MOLT-4 leukemia -64.1%

O=C1NCCc2c1noc2-c1ccccc1
inactive: EKVX NSCLC 97.8% | SN12C renal 109% | UO-31 renal 88.2% | ACHN renal 106% | A498 renal 105% | CCRF-CEM leukemia 109% | MOLT-4 leukemia 97.5%

COc1ccc(C2=NN(C=O)C(c3cccc(Nc4ccnc5cc(Cl)ccc45)c3)C2)cc1 (stereo not given)
inactive: EKVX NSCLC 36.1% | SN12C renal 36.1% | UO-31 renal 31.2% | TK-10 renal 37.1% | ACHN renal 35.9% | A498 renal 27.4% | CCRF-CEM leukemia 17.1%
active: MOLT-4 leukemia 9.88%

COc1ccc(C2CC(c3ccc(Nc4ccnc5cc(Cl)ccc45)cc3)=NN2C(C)=O)cc1 (stereo not given)
inactive: EKVX NSCLC 55.7% | SN12C renal 76.1% | UO-31 renal 64.7% | ACHN renal 54.8% | CAKI-1 renal 73.2% | A498 renal 56.1% | CCRF-CEM leukemia 47.2% | MOLT-4 leukemia 40.8%

COc1ccc(CC(=O)Nc2nn3c(-c4cc(C(F)(F)F)cc(C(F)(F)F)c4)nnc3s2)cc1
inactive: EKVX NSCLC 67.4% | SN12C renal 64.7% | UO-31 renal 74% | ACHN renal 81.9% | CAKI-1 renal 46.2% | A498 renal 79.9% | CCRF-CEM leukemia 49.9% | MOLT-4 leukemia 65.7%

CCCCc1n(Cc2ccc3ccccc3c2)cc[n+]1Cc1ccc2ccccc2c1
inactive: EKVX NSCLC 14.4% | UO-31 renal 18.9% | ACHN renal 30%
active: SN12C renal -22.3% | TK-10 renal -10.4% | A498 renal 0.276% | CCRF-CEM leukemia 6.82% | MOLT-4 leukemia -17.5%

O=C1c2cc3c(cc2-c2c1c1ccc(Cl)cc1c(=O)n2CCCNCCO)OCO3
active: EKVX NSCLC -65.3% | SN12C renal -66.6% | UO-31 renal -81.7% | ACHN renal -87.5% | CAKI-1 renal -80% | A498 renal -94.4% | CCRF-CEM leukemia -24.9% | MOLT-4 leukemia -34.5%

O=C1CNc2cc(Cl)ccc2N1
inactive: EKVX NSCLC 89.1% | SN12C renal 103% | UO-31 renal 81.6% | ACHN renal 98.6% | CAKI-1 renal 97.8% | A498 renal 97.3% | CCRF-CEM leukemia 93.3% | MOLT-4 leukemia 87.4%

CC(=O)Nc1c(Cl)cc2c(c1Cl)Cc1cc([N+](=O)[O-])ccc1-2
inactive: EKVX NSCLC 42.2% | SN12C renal 97.1% | UO-31 renal 86.3% | ACHN renal 79.5% | A498 renal 88.8% | CCRF-CEM leukemia 57.2% | MOLT-4 leukemia 85%

C=C1CC[C@@H]2[C@](C)(COC(C)=O)[C@H](OC(C)=O)CC[C@@]2(C)[C@@H]1CC(NCc1ccccc1)C1=CCOC1=O (stereo not given in full)
inactive: EKVX NSCLC 53.9% | SN12C renal 58.2% | UO-31 renal 29.1% | ACHN renal 46.4% | CAKI-1 renal 49.6% | A498 renal 56.2% | CCRF-CEM leukemia 20.9%
active: MOLT-4 leukemia -3.86%

CC(=O)N1N=C(c2ccc(Nc3nc(NCCO)nc(NCCO)n3)cc2)CC1c1ccc(Cl)cc1 (stereo not given)
inactive: EKVX NSCLC 91.9% | SN12C renal 98.8% | UO-31 renal 96.9% | TK-10 renal 83.3% | ACHN renal 96.4% | A498 renal 102% | CCRF-CEM leukemia 114% | MOLT-4 leukemia 116%

COc1cc(/C=C/C(=O)c2c(C)n([O-])c3ccc(Cl)cc3[n+]2=O)cc(OC)c1OC
active: CCRF-CEM leukemia -34.2% | MOLT-4 leukemia -34.8%
inactive: EKVX NSCLC 65.8% | SN12C renal 80.1% | TK-10 renal 103% | ACHN renal 79.6% | CAKI-1 renal 107% | A498 renal 98.2%

COc1ccccc1-n1c(-c2ccc(O)cc2C)cn2c3c(=O)[nH]c(=O)n(C)c3nc12
inactive: EKVX NSCLC 98.7% | SN12C renal 75% | UO-31 renal 74.2% | ACHN renal 74% | CAKI-1 renal 79.4% | A498 renal 80.2% | CCRF-CEM leukemia 106% | MOLT-4 leukemia 81.4%

CCN(CC)CCCCCCCNc1c2ccc(Cl)cc2nc2ccc(OC)cc12
active: EKVX NSCLC -6.42% | SN12C renal 0.458% | UO-31 renal -52% | ACHN renal -39.1% | A498 renal -92.1% | CCRF-CEM leukemia 0.0912% | MOLT-4 leukemia -11.3%

Cc1[nH]ccc2cc3nc4ccccc4c3cc12
active: UO-31 renal 8.89% | A498 renal 4.99% | MOLT-4 leukemia 8.62%
inactive: EKVX NSCLC 30.7% | SN12C renal 27.8% | ACHN renal 15.4% | CAKI-1 renal 52% | CCRF-CEM leukemia 17.1%

CCN(CC)CCOCC[C@H]1CC[C@H]2[C@@H]3[C@H](C)Cc4cc(OS(N)(=O)=O)ccc4[C@H]3CC[C@]12C
active: EKVX NSCLC -23.4% | SN12C renal -62.9% | TK-10 renal -56.8% | ACHN renal -65.9% | CAKI-1 renal -73.9% | A498 renal -91.6% | CCRF-CEM leukemia -26.8% | MOLT-4 leukemia -52.2%

O=C(Nc1ccccc1)c1cc(-n2cnc([N+](=O)[O-])c2)cc(-n2cnc([N+](=O)[O-])c2)n1
inactive: EKVX NSCLC 107% | SN12C renal 103% | UO-31 renal 92.3% | TK-10 renal 112% | ACHN renal 100% | A498 renal 114% | CCRF-CEM leukemia 89.3% | MOLT-4 leukemia 94.2%

CN1CCN(CCCCCN=c2cc3c(=O)n(CCCCCN4CCN(C)CC4)c(=O)c4c(NCCCCCN5CCN(C)CC5)cc5c(O)n(CCCCCN6CCN(C)CC6)c(=O)c2c5c4-3)CC1
inactive: UO-31 renal 115% | ACHN renal 88.5% | CAKI-1 renal 102% | A498 renal 95.6% | CCRF-CEM leukemia 13.9% | MOLT-4 leukemia 25.2%
active: EKVX NSCLC -11.4% | SN12C renal 5.16%

CC(=O)N1N=C(c2ccc(Cl)cc2)CC1c1c(C)nn(-c2ccccc2)c1N(C)Cc1ccccc1 (stereo not given)
inactive: EKVX NSCLC 76.4% | SN12C renal 63.2% | UO-31 renal 50.2% | TK-10 renal 88.5% | ACHN renal 90.9% | CCRF-CEM leukemia 73% | MOLT-4 leukemia 44.4%

Cc1ccc(/C=C(/C#N)n2nnc3ncccc32)cc1
active: SN12C renal 8.6% | ACHN renal 0.614% | A498 renal -7.36% | CCRF-CEM leukemia 9.57%
inactive: EKVX NSCLC 24.8% | UO-31 renal 24.3% | MOLT-4 leukemia 11.8%
